The text below walks through data of PubChem BioAssay (EPA / NIEHS).

Records with an inconclusive call do not appear. Calls of active or inactive are those of the source. How the source made its calls: active means hit-call score of the fitted dose curve at least 0.9, where 1 is the maximum; inconclusive means response in the unintended direction; inactive means score below 0.9.

Experiment [1] has as its target guinea pig Opioid, Kappa 1 Receptor (OpiateK), OPRK1 (gene 100135587) (UniProt P41144). Description: NVS_GPCR_gOpiateK: NovaScreen (NVS) G Protein-Coupled Receptor Assay for guinea pig Opioid, Kappa 1 Receptor (OpiateK) (AID 2283252).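 Further: active means reduced radioligand binding relative to DMSO.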 A digest of the protocol: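 Guinea pig cerebellar membranes were incubated with a radioligand for 2 h after compound addition; bound radioactivity was read by filter-based scintillation counting. Loss of specific binding relative to DMSO baseline defined activity; primary screen at 25 uM in duplicate.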

The subject of experiment [2] is guinea pig Muscarinic, Peripheral (Mperiperal) Receptor, Non-selective Binding, gene 100379235. The experiment can be described thus: NVS_GPCR_gMPeripheral_NonSelective: NovaScreen (NVS) G Protein-Coupled Receptor Assay for guinea pig Muscarinic, Peripheral (Mperiperal) Receptor, Non-selective Binding (AID 2283250). A digest of the protocol:
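Guinea pig bladder membranes, radioligand binding read 1 h after dosing by filter scintillation counting; loss of signal vs DMSO. Primary duplicate screen at 25 uM, then concentration-response up to 50 uM.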

Experiment [3] has as its target human Serotonin, 5-Hydroxytryptamine Receptor 5A (5HT5A), HTR5A (gene 3361) (UniProt P47898). Description: NVS_GPCR_h5HT5A: NovaScreen (NVS) G Protein-Coupled Receptor Assay for human Serotonin, 5-Hydroxytryptamine Receptor 5A (5HT5A) (AID 2283251). A digest of the protocol: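 Cell-free radioligand displacement binding on HEK293-derived membrane protein, 1 h incubation, filter-based scintillation counting. Primary screen in duplicate at 25 uM, actives followed in concentration series; loss of signal fitted versus DMSO.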

Experiment [4] concerns the target human Serotonin, 5-Hydroxytryptamine Receptor 7 (5HT7), HTR7 (gene 3363) (UniProt P34969). The experiment can be described thus: NVS_GPCR_h5HT7: NovaScreen (NVS) G Protein-Coupled Receptor Assay for human Serotonin, 5-Hydroxytryptamine Receptor 7 (5HT7) (AID 2283255).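 Further: hits reduce specific radioligand binding relative to DMSO.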 The method, then:
NVS_GPCR_h5HT7 is a biochemical, single-readout assay that uses extracted gene-proteins from CHO in a cell-free assay. Measurements were taken 1 hour after chemical dosing in a 96-well plate.NVS_GPCR_h5HT7 is one of one assay component(s) measured or calculated from the NVS_GPCR_h5HT7 assay. It is designed to make measurements of radioligand binding, a form of binding reporter, as detected with scintillation counting signals by Filter-based radiodetection technology.Data from the assay component NVS_GPCR_h5HT7 was analyzed into 1 assay endpoint. This assay endpoint, NVS_GPCR_h5HT7, was analyzed in the positive analysis fitting direction relative to DMSO as the negative control and baseline of activity. Using a type of binding reporter, loss-of-signal activity can be used to understand changes in the binding as they relate to the gene HTR7. Furthermore, this assay endpoint can be referred to as a primary readout, because the performed assay has only produced 1 assay endpoint. To generalize the intended target to other relatable targets, this assay endpoint is annotated to the gpcr intended target family, where the subfamily is rhodopsin-like receptor.
Binding assays used specific radioligands (tritiated, iodinated) with non-radioactive competitive displacement ligands in agonist or antagonist protocols (as indicated) and various reference compounds and inhibitors to titrate specific binding to receptors and transporters. Most enzyme assays (CYPs, kinases, phosphatases, proteases, HDACs) used recombinant protein and specific substrates (fluorescence mostly, some colorimetric and radioactive) and inhibitors, followed by a biochemical separation of substrate and product. All assays for the biochemical HTS were initially run in duplicate at a single concentration (10 uM for CYP450 assays and 25 uM for all others). […] Each assay was run with positive and negative controls, and concurrent controls on every plate. The follow-up (secondary) screen tested active chemical-pairs in concentration series, as well as a few additional assays not tested in the primary screen, some selected negative inactives, and several cases re-run in the concentration series for confirmatory purposes.

The target of experiment [5] is human Adenosine A1 Receptor (AdoRA1), ADORA1 (gene 134) (UniProt P30542). Description: NVS_GPCR_hAdoRA1: NovaScreen (NVS) G Protein-Coupled Receptor Assay for human Adenosine A1 Receptor (AdoRA1) (AID 2283254). A digest of the protocol:
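Each chemical is first tested twice at 25 uM, actives later in dilution series, against a radioligand bound to human cortex membranes; after 1 h, filter-retained counts are compared with DMSO controls, lower signal indicating displacement.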

Experiment [6] concerns the target human Adenosine A2a Receptor (AdoRA2a), ADORA2A (gene 135) (UniProt P29274). The experiment can be described thus: NVS_GPCR_hAdoRA2a: NovaScreen (NVS) G Protein-Coupled Receptor Assay for human Adenosine A2a Receptor (AdoRA2a) (AID 2283256). A digest of the protocol:
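Radioligand displacement on HEK293-derived membrane protein, cell-free; filter-based scintillation counting 1.5 hours after dosing, loss of signal vs DMSO. Single-point duplicate screen at 25 uM, actives retested in concentration series.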

For experiment [7], the target named is human Adrenergic, Alpha 2c Receptor (Adra2C), ADRA2C (gene 152) (UniProt P18825). Description: NVS_GPCR_hAdra2C: NovaScreen (NVS) G Protein-Coupled Receptor Assay for human Adrenergic, Alpha 2c Receptor (Adra2C) (AID 2283259). A digest of the protocol:
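Radioligand binding on Sf9-expressed receptor membranes, 1 h after chemical dosing, filter-based scintillation read-out. Loss of binding fitted positively versus DMSO; primary duplicate screen at 25 uM, actives retested in concentration series.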

The target of experiment [8] is human Serotonin, 5-Hydroxytryptamine Receptor 6 (5HT6), HTR6 (gene 3362) (UniProt P50406). Description: NVS_GPCR_h5HT6: NovaScreen (NVS) G Protein-Coupled Receptor Assay for human Serotonin, 5-Hydroxytryptamine Receptor 6 (5HT6) (AID 2283253). A digest of the protocol:
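Radioligand binding to 5HT6 in HEK293-derived membranes, cell-free, 1 h after dosing; bound ligand measured by filter-based scintillation counting. Primary screen in duplicate at 25 uM; actives retested in concentration series.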

The target in experiment [9] is human Adrenergic, Alpha 2A Receptor (Adra2A), ADRA2A (gene 150) (UniProt P08913). Description: NVS_GPCR_hAdra2A: NovaScreen (NVS) G Protein-Coupled Receptor Assay for human Adrenergic, Alpha 2A Receptor (Adra2A) (AID 2283257). A digest of the protocol: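 Radioligand filter-binding was run on HT29-derived membranes, cell-free, read by scintillation counting 1 h after dosing. Primary screening was in duplicate at 25 uM, with concentration series in follow-up. Loss of signal versus DMSO indicates displacement.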
human Adrenergic, Alpha 2A Receptor (Adra2A), ADRA2A (gene 150), sequence (P08913 whole entry, looked up): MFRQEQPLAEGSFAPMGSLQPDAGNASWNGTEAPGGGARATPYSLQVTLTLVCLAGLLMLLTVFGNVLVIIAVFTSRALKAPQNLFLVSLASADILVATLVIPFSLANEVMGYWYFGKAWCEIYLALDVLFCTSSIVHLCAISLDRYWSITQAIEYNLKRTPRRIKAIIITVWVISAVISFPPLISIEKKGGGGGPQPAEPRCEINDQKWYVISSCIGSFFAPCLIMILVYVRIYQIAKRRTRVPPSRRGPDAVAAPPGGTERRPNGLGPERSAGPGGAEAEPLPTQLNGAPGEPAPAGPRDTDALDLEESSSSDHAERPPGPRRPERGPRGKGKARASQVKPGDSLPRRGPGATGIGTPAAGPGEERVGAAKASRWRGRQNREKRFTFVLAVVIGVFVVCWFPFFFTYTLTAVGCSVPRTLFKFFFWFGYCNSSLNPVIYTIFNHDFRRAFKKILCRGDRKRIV

Experiment [10] addresses human Adrenergic, Beta 1 Receptor (Adrb1), ADRB1 (gene 153) (UniProt P08588). The experiment can be described thus: NVS_GPCR_hAdrb1: NovaScreen (NVS) G Protein-Coupled Receptor Assay for human Adrenergic, Beta 1 Receptor (Adrb1) (AID 2283258). A digest of the protocol:
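Cell-free radioligand displacement on receptor from human neuroepithelioma cells; 2 h after dosing, filter-based scintillation counting. Primary screen in duplicate at 25 uM, actives retested in concentration series; loss of signal vs DMSO baseline.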

human Serotonin, 5-Hydroxytryptamine Receptor 7 (5HT7), HTR7 (gene 3363), sequence (P34969 whole entry, looked up): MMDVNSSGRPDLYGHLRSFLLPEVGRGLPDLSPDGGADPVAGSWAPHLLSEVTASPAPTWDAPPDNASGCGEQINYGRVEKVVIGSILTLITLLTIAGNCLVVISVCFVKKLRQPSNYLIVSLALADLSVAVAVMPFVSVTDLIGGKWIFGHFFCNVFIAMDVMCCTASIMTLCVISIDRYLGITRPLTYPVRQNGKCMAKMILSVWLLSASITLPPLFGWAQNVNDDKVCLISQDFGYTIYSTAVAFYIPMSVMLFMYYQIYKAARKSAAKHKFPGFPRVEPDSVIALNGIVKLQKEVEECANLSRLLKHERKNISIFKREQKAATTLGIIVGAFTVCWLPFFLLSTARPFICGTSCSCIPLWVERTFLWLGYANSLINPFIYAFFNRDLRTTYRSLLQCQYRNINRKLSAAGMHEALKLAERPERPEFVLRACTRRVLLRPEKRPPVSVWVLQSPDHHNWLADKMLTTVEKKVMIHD
human Adenosine A1 Receptor (AdoRA1), ADORA1 (gene 134), sequence (P30542 whole entry, looked up): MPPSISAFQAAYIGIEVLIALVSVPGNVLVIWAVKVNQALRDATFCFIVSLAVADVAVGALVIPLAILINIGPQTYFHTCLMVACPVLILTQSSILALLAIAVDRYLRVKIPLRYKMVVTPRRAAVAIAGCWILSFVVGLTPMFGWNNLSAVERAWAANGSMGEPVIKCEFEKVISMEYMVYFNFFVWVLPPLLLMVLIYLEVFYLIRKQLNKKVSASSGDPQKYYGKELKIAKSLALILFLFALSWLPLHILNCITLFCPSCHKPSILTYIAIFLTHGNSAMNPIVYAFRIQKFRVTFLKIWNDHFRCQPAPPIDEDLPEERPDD
guinea pig Opioid, Kappa 1 Receptor (OpiateK), OPRK1 (gene 100135587), sequence (P41144 whole entry, looked up): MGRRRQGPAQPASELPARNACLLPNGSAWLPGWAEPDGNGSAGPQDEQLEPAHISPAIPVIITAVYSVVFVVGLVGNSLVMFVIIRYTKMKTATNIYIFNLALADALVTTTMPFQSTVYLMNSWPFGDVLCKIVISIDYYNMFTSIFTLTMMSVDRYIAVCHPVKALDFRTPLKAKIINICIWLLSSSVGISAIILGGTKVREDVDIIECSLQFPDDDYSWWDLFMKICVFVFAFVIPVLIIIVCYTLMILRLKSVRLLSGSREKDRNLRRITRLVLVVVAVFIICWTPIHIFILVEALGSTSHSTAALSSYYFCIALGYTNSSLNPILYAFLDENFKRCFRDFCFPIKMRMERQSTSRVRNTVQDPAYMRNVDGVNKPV
human Serotonin, 5-Hydroxytryptamine Receptor 5A (5HT5A), HTR5A (gene 3361), sequence (P47898 whole entry, looked up): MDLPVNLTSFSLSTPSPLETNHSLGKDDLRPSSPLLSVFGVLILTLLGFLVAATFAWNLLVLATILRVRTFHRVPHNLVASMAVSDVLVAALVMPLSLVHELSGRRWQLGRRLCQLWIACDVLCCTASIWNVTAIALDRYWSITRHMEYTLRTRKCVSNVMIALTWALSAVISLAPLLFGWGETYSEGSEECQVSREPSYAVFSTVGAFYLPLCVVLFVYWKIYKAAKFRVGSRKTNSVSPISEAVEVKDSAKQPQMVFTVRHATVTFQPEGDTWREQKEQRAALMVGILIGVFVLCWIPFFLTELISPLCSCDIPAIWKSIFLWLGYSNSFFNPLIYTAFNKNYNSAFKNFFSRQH
human Adenosine A2a Receptor (AdoRA2a), ADORA2A (gene 135), sequence (P29274 whole entry, looked up): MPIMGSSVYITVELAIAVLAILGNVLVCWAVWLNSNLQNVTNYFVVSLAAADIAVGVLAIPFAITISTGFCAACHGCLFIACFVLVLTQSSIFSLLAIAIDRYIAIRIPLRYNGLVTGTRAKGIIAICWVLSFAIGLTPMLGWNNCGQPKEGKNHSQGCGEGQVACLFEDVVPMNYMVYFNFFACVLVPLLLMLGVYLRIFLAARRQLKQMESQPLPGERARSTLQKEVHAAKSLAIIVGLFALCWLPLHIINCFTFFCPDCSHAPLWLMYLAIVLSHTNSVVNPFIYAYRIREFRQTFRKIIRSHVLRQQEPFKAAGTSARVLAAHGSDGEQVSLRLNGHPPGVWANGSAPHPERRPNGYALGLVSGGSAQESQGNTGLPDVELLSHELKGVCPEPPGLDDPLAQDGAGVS
human Adrenergic, Alpha 2c Receptor (Adra2C), ADRA2C (gene 152), sequence (P18825 whole entry, looked up): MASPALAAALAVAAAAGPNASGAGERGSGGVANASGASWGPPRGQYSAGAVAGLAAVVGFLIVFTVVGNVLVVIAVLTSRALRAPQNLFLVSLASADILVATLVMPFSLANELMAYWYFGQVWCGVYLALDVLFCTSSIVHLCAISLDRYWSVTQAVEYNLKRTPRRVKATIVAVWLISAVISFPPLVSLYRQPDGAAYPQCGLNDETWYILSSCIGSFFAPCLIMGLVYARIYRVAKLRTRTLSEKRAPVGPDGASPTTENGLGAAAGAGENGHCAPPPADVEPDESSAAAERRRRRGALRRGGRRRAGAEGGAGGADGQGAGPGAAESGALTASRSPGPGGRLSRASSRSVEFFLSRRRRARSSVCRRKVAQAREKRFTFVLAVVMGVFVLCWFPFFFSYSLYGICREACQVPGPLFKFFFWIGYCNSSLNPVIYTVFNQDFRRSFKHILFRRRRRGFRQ
human Serotonin, 5-Hydroxytryptamine Receptor 6 (5HT6), HTR6 (gene 3362), sequence (P50406 whole entry, looked up): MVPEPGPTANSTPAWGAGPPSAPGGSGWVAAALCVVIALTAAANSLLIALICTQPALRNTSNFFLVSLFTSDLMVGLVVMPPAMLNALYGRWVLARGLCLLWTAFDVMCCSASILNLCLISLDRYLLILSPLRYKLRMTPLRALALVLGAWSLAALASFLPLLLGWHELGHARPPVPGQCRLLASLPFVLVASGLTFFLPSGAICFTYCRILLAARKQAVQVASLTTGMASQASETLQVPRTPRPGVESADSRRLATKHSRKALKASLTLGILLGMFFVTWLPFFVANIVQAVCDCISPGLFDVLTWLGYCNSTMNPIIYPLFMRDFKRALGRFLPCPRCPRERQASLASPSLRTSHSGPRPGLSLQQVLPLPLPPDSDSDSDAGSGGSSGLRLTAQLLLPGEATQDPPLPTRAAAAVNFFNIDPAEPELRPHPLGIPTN
human Adrenergic, Beta 1 Receptor (Adrb1), ADRB1 (gene 153), sequence (P08588 whole entry, looked up): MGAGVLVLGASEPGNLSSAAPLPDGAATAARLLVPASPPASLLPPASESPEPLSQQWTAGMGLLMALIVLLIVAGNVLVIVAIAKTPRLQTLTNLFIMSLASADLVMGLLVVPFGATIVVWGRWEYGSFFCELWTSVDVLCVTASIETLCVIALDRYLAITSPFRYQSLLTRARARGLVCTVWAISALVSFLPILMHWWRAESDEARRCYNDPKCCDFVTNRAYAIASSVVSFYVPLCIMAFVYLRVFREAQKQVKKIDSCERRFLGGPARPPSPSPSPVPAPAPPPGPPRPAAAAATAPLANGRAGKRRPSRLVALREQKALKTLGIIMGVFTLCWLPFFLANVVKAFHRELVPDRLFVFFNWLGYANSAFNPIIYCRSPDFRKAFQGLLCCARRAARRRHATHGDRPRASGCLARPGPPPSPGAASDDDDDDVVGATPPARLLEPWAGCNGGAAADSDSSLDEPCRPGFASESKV

In the case of `CCc1cccc(C)c1N(C(=O)CCl)C(C)COC` (centres undefined), in [1], the AC50 is 16.2 µM (active).

On to `N#CSCSC#N`, for which the AC50 in experiment [2] is 7.4 µM (active); in [1], 38.7 µM (active).

Regarding `C[Si](Cn1cncn1)(c1ccc(F)cc1)c1ccc(F)cc1`, the AC50 in experiment [3] is 7.85 µM (active); in experiment [1] it was 25 µM (active); in [4], 16.6 µM (active).

For the compound `CCNc1nc(Cl)nc(NC(C)(C)C#N)n1`, the concentration at half-maximal activity (AC50) is 4.08 µM (active) in experiment [5] and 5.75 µM (active) in experiment [6].

For the compound `CCc1cnc(C2=NC(C)(C(C)C)C(=O)N2)c(C(=O)O)c1` (centres undefined), the result in experiment [7] was inactive.

With `CC(C)[C@H](C(=O)O[C@H](C#N)c1cccc(Oc2ccccc2)c1)c1ccc(Cl)cc1`, the values for the AC50 in experiment [3] and in experiment [4] were 6.96 µM (active) and 6.87 µM (active), respectively.

Turning to `CC(C)=CC1C(C(=O)OCN2C(=O)C3=C(CCCC3)C2=O)C1(C)C` (centres undefined), the compound was classed as inactive in [4].

For `CC[C@H](C)[C@H]1O[C@]2(C=C[C@@H]1C)C[C@@H]1C[C@@H](C/C=C(\C)[C@@H](O[C@H]3C[C@H](OC)[C@@H](O[C@H]4C[C@H](OC)[C@@H](NC)[C@H](C)O4)[C@H](C)O3)[C@@H](C)/C=C/C=C3\CO[C@@H]4[C@H](O)C(C)=C[C@@H](C(=O)O1)[C@]34O)O2`, the AC50 is 7.94 µM (active) in experiment [3]; 25 µM (active) in experiment [1]; 13.9 µM (active) in [8]; 4.29 µM (active) in experiment [4]; 26.8 µM (active) in experiment [9]; 9.83 µM (active) in experiment [10]. Moreover, the AC50 in experiment [7] was 10.7 µM (active).

Turning to `CCOP(=S)(OCC)Oc1ccc2c(C)c(Cl)c(=O)oc2c1`, the outcome in [3] and in [9] was inactive.

As to `Cc1cc(C2CC2)nc(Nc2ccccc2)n1`, the call in [2] was inactive. Also, the AC50 was 9.57 µM (active) in experiment [5], 25 µM (active) in [4] and 14.1 µM (active) in experiment [6].

On to `FC(F)C(F)(F)OCC(Cn1cncn1)c1ccc(Cl)cc1Cl` (centres undefined), for which the compound was classed as inactive in [1]. Further, the AC50 in [5] is 25 µM (active).

As to `COc1ccc(C(=CC(=O)N2CCOCC2)c2ccc(Cl)cc2)cc1OC`, the call in experiment [1] was inactive. The AC50 in [5] is 14.2 µM (active).

Broadly, the AC50 is the midpoint of the concentration-response curve, whichever way the signal moves.
